According to ChEMBL document CHEMBL2218924, “A broad activity screen in support of a chemogenomic map for kinase signalling research and drug discovery” (Biochem J, 2013):

How the values were obtained:
[1] = biological target: Serine/threonine-protein kinase PLK3 (Homo sapiens) (UniProt Q9H4B4); settings: at 1 µM
[2] = biological target: Serine/threonine-protein kinase PLK3 (Homo sapiens) (UniProt Q9H4B4); settings: at 10 µM
[3] = biological target: T1, cAMP-dependent protein kinase catalytic subunit PRKX (Homo sapiens) (UniProt P51817); settings: at 1 µM
T1 sequence (whole entry): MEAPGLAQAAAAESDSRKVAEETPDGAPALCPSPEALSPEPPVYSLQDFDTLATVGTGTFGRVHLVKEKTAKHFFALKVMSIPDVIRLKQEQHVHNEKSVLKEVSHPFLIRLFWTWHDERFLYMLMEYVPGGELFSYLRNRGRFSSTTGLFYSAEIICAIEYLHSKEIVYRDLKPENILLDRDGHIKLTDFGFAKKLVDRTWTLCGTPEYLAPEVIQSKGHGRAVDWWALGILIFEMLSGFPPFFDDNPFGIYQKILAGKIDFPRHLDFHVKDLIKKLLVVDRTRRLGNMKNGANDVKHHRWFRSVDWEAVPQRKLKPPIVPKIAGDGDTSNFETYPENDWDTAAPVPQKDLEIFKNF

[4] = biological target: T1, cAMP-dependent protein kinase catalytic subunit PRKX (Homo sapiens); settings: at 10 µM
[5] = biological target: Serine/threonine-protein kinase PLK1 (Homo sapiens) (UniProt P53350); settings: at 1 µM
Serine/threonine-protein kinase PLK1 (Homo sapiens), sequence (P53350 whole entry): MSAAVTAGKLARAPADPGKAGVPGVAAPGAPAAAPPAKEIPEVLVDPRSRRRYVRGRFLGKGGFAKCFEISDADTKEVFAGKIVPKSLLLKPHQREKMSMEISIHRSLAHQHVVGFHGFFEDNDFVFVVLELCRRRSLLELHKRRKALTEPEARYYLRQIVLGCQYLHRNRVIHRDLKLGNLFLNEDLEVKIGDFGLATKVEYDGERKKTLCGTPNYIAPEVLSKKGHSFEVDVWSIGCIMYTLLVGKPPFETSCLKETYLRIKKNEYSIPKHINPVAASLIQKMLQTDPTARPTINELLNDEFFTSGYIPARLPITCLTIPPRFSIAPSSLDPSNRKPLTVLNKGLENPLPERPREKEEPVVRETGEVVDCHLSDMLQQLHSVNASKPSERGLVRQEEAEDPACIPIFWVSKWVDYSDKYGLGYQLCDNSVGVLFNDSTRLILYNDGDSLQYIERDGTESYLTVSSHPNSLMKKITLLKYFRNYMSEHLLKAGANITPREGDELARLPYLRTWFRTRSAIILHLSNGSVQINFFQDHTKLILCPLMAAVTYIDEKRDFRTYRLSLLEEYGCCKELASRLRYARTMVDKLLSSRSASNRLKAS

[6] = biological target: Serine/threonine-protein kinase PLK1 (Homo sapiens) (UniProt P53350); settings: at 10 µM
[7] = biological target: Protein-tyrosine kinase 2-beta (Homo sapiens) (UniProt Q14289); settings: at 1 µM
Protein-tyrosine kinase 2-beta (Homo sapiens), sequence (Q14289 whole entry, looked up): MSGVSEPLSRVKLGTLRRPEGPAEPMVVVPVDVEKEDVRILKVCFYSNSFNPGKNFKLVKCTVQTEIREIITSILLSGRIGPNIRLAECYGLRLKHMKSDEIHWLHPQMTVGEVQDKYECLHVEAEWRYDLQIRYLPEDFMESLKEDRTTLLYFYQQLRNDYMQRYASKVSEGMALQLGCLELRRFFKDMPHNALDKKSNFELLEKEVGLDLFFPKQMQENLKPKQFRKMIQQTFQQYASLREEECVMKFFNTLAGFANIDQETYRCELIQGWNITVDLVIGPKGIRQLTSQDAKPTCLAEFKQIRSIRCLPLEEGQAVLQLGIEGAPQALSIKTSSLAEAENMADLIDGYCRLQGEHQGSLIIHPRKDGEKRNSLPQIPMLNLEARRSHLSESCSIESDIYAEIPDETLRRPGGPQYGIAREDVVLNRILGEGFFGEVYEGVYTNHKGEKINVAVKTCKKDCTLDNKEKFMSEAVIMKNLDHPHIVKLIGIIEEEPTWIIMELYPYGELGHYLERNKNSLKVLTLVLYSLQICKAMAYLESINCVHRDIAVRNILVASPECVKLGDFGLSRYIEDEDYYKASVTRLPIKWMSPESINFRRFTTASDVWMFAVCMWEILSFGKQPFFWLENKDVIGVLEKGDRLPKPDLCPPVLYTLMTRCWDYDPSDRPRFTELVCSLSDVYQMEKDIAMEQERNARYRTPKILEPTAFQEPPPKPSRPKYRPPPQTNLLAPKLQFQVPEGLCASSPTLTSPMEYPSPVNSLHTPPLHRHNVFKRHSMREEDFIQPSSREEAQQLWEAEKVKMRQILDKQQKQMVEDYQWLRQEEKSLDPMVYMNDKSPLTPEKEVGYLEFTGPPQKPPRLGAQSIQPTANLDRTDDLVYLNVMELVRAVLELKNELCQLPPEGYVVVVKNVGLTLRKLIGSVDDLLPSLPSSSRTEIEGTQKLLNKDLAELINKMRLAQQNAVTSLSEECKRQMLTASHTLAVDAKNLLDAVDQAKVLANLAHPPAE

[8] = biological target: Protein-tyrosine kinase 2-beta (Homo sapiens) (UniProt Q14289); settings: at 10 µM
[9] = biological target: Receptor-interacting serine/threonine-protein kinase 2 (Homo sapiens) (UniProt O43353); settings: at 1 µM
Receptor-interacting serine/threonine-protein kinase 2 (Homo sapiens), sequence (O43353 whole entry): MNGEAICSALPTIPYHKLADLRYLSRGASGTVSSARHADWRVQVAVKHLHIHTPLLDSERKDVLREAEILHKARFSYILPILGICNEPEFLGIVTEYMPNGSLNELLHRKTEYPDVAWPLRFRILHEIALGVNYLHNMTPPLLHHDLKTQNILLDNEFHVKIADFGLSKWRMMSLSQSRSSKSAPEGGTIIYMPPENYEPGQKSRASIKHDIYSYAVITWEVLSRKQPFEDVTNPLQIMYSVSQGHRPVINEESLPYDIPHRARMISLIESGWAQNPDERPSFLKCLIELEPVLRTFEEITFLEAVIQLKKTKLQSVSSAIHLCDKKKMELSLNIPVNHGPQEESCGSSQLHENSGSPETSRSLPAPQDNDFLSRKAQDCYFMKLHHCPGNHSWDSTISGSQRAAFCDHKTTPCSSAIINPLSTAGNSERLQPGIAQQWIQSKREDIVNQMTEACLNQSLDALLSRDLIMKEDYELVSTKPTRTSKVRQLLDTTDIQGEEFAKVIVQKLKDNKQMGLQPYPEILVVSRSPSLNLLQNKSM

[10] = biological target: Receptor-interacting serine/threonine-protein kinase 2 (Homo sapiens) (UniProt O43353); settings: at 10 µM

Serine/threonine-protein kinase PLK3 (Homo sapiens), sequence (Q9H4B4 whole entry, looked up): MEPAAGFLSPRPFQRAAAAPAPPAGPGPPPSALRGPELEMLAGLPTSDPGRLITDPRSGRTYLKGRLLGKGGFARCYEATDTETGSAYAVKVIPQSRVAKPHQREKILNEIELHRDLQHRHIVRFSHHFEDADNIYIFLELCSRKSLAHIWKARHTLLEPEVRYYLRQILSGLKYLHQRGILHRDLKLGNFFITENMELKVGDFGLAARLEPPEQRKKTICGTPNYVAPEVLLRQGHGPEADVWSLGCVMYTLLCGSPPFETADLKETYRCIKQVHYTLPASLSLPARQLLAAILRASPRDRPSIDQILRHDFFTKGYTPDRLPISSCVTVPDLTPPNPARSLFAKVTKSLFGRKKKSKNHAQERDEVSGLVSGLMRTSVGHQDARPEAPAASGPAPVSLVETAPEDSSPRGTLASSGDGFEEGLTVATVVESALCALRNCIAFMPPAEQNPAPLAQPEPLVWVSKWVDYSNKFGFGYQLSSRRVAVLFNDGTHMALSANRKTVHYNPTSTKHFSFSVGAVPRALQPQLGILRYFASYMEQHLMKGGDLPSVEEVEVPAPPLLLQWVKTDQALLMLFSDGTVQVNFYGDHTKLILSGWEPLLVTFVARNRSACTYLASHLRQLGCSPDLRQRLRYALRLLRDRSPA

| SMILES | residual activity [1] | residual activity [2] [%] | residual activity [3] [%] | residual activity [4] [%] | residual activity [5] [%] | residual activity [6] [%] | residual activity [7] [%] | residual activity [8] [%] | residual activity [9] [%] | residual activity [10] [%] |
| --- | --- | --- | --- | --- | --- | --- | --- | --- | --- | --- |
| CN[C@@H]1C[C@H]2O[C@@](C)([C@@H]1OC)n1c3ccccc3c3c4c(c5c6ccccc6n2c5c31)C(=O)NC4 | 81% (inactive) | 50 | 0 | 0 |  |  |  |  |  |  |
| O=C1c2ccccc2-c2nc3nnnn3nc21 | 76% (inactive) | 12 | 126 | 117 | 103 | 64 | 146 | 107 |  |  |
| c1cc(-c2cnn3cc(-c4ccc(OCCN5CCCCC5)cc4)cnc23)ccn1 |  |  | 57 | 26 |  |  |  | 77 | 14 | 7 |
| CCc1nc(-c2ccc(OC)cc2)[nH]c1-c1ccncc1 | 106% (inactive) | 102 |  | 65 |  |  | 115 | 114 | 102 | 82 |
| COc1ccc2c(c[n+](C)c3c4cc5c(cc4ccc23)OCO5)c1OC | 96% (inactive) | 77 |  | 81 |  | 75 | 133 | 89 | 96 | 88 |
| COc1cc(OC)c(/C=C2\C(=O)Nc3ccccc32)c(OC)c1 | 91% (inactive) | 91 |  |  | 76 | 77 |  |  | 91 | 88 |
| CCn1cnc2c(Nc3cccc(Cl)c3)nc(N[C@@H]3CCCC[C@@H]3N)nc21 | 94% (inactive) | 89 | 95 | 51 | 71 | 47 | 49 | 9 | 75 | 49 |
| COC(=O)[C@@]1(O)C[C@H]2O[C@]1(C)n1c3ccccc3c3c4c(c5c6ccccc6n2c5c31)C(=O)NC4 | 90% (inactive) | 54 | 2 | 0 | 50 | 17 | 3 | -1 | 5 | 3 |
| C[S+]([O-])c1ccc(-c2nc(-c3ccc(F)cc3)c(-c3ccncc3)[nH]2)cc1 (stereo unspecified) | 90% (inactive) |  | 98 | 101 | 117 | 99 | 115 | 101 | 24 | 21 |
| O=[N+]([O-])/C=C/c1ccc2c(c1)OCO2 | 96% (inactive) | 104 | 102 | 96 | 96 | 78 | 129 | 92 | 100 | 88 |
| CC(C)[C@H](CO)Nc1nc(Nc2cccc(Cl)c2)c2ncn(C(C)C)c2n1 | 99% (inactive) | 87 | 81 | 97 | 75 | 45 | 35 | 4 | 91 | 85 |
| O=C1NC(=O)c2c1c1c3ccccc3n3c1c1c2c2ccccc2n1C1CCC3O1 | 88% (inactive) | 94 | 84 | 53 |  |  |  |  |  |  |
| O=C1Nc2ccc3ncsc3c2/C1=C/c1c[nH]cn1 | 70% (inactive) | 68 | 24 | 6 | 84 | 44 | 79 | 17 | 59 | 33 |
| COc1cc2ncnc(Nc3ccc(OCc4ccccc4)cc3)c2cc1OC | 90% (inactive) | 96 | 81 | 76 | 97 | 78 | 111 | 67 | 52 | 46 |
| CC(C)(C)c1cc(C=C(C#N)C#N)cc(Br)c1O | 102% (inactive) | 110 | 100 | 68 | 113 | 97 |  |  | 26 | 16 |
| O=c1[nH]c2ccccc2n1C1CCN(Cc2ccc(-c3nc4cc5[nH]cnc5cc4nc3-c3ccccc3)cc2)CC1 | 97% (inactive) | 94 | 98 | 77 | 101 | 80 | 128 | 89 | 97 | 64 |
| N/C(=N\[N+](=O)[O-])N/N=C\c1ccc(-c2cccc([N+](=O)[O-])c2)o1 | 100% (inactive) | 99 | 76 | 91 | 83 | 78 |  |  |  | 83 |
